From PubChem BioAssay AID1159580 (chemical genetic matrix, 2015)
Values joined by “and” are separate entries in the source; they are usually repeats but may differ in a detail not shown here. Identical values can stand only once. Out of some 5,500 compounds screened, about 2,000 (36%) were called active. Not shown: some 18% with an inconclusive outcome. No stated cut-off is given here; in the data, active means normalized growth mostly below about 0.91 (no sharp cut-off); inconclusive means no clear call, values can overlap the other calls; inactive means mostly above about 0.92. The list shows a part of the results.

Test: chemical genetic growth profiling, strain panel (AID 1159580);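 further: tested at 20 µM; growth read once vehicle control cultures reached saturation at 30 °C; 1 = growth at the plate median or of vehicle wells; lower values mean less growth of the strain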
Conditions: S. cerevisiae deletion strains, growth OD

Measured: normalized growth

CC1(C)CC2C1CC[C@]1(CBr)CCC3C(CC(=O)O)C(=O)O[C@@]32C1 (stereo partly specified)
inactive: locus YAL021C, strain ccr4, active compounds read low 0.992 | locus YAL026C, strain drs2, active compounds read low 1.02 | locus YAL030W, strain snc1, active compounds read low 1.01 | locus YBL061C, strain skt5, active compounds read low 1.01 | locus YBR009C, strain hhf1, active compounds read low 1.03 | locus YBR021W, strain FUR4, active compounds read low 1.01 | locus YBR023C, strain chs3, active compounds read low 1.01 | locus YBR171W, strain sec66, active compounds read low 1.01 | locus YBR229C, strain ROT2, active compounds read low 0.958 | locus YBR231C, strain swc5, active compounds read low 1.01 | locus YBR279W, strain paf1, active compounds read low 1.01 | locus YCL011C, strain gbp2, active compounds read low 1.01 | locus YCL016C, strain dcc1, active compounds read low 1.01 | locus YCL029C, strain bik1, active compounds read low 0.985 | locus YCL061C, strain MRC1, active compounds read low 1.01 | locus YCL069W, strain vba3, active compounds read low 1.01 | locus YCR088W, strain abp1, active compounds read low 1.01 | locus YDL005C, strain med2, active compounds read low 1 | locus YDL035C, strain GPR1, active compounds read low 0.984 | locus YDL040C, strain nat1, active compounds read low 1.01 | locus YDL074C, strain BRE1, active compounds read low 1 | locus YDL101C, strain DUN1, active compounds read low 1 | locus YDL134C, strain PPH21, active compounds read low 1.05 | locus YDL185W, strain tfp1, active compounds read low 0.971 | locus YDL192W, strain arf1, active compounds read low 0.976 | locus YDR001C, strain nth1, active compounds read low 1.01 | locus YDR069C, strain doa4, active compounds read low 1.02 | locus YDR101C, strain arx1, active compounds read low 0.98 | locus YDR137W, strain rgp1, active compounds read low 0.997 | locus YDR150W, strain NUM1, active compounds read low 1 | locus YDR159W, strain sac3, active compounds read low 1.03 | locus YDR162C, strain NBP2, active compounds read low 0.976 | locus YDR195W, strain ref2 1 | locus YDR297W, strain sur2, active compounds read low 1.01 | locus YDR318W, strain mcm21, active compounds read low 0.989 | locus YDR334W, strain swr1, active compounds read low 1.01 | locus YDR335W, strain msn5, active compounds read low 1.02 | locus YDR388W, active compounds read low 1 | locus YDR392W, strain spt3, active compounds read low 0.968 | locus YDR502C, strain sam2, active compounds read low 1.03 | locus YEL003W, strain gim4, active compounds read low 1.02 | locus YEL037C, strain rad23, active compounds read low 1.01 | locus YEL061C, strain CIN8 (second series), active compounds read low 1.01 | locus YEL061C, strain CIN8, active compounds read low 0.978 | locus YER015W, strain faa2, active compounds read low 1 | locus YER016W, strain bim1, active compounds read low 1.02 | locus YER110C, active compounds read low 0.984 | locus YER111C, strain swi4, active compounds read low 1.01 | locus YER155C, strain BEM2 (second series), active compounds read low 1.04 | locus YER155C, strain BEM2, active compounds read low 0.986 | locus YER167W, strain BCK2, active compounds read low 0.993 | locus YFR010W, strain ubp6, active compounds read low 1.01 | locus YGL078C, strain dbp3, active compounds read low 1.04 | locus YGL086W, strain mad1, active compounds read low 1 | locus YGL167C, strain pmr1, active compounds read low 1.01 | locus YGL173C, strain kem1, active compounds read low 1.01 | locus YGL227W, strain vid30, active compounds read low 1.02 | locus YGL240W, strain doc1, active compounds read low 1.03 | locus YGL248W, strain PDE1, active compounds read low 1.03 | locus YGL253W, strain hxk2, active compounds read low 1.01 | locus YGR135W, strain pre9, active compounds read low 1.09 | locus YGR229C, strain SMI1, active compounds read low 0.965 | locus YGR252W, strain gcn5, active compounds read low 1.08 | locus YHR013C, strain ard1, active compounds read low 1.01 | locus YHR027C, strain rpn1, active compounds read low 1.01 | locus YHR030C, strain SLT2, active compounds read low 0.983 | locus YHR079C, strain IRE1 (second series), active compounds read low 0.994 | locus YHR079C, strain IRE1, active compounds read low 1.02 | locus YHR094C, strain hxt1, active compounds read low 0.979 | locus YHR129C, strain ARP1, active compounds read low 0.995 | locus YHR142W, strain chs7, active compounds read low 0.998 | locus YHR200W, strain rpn10, active compounds read low 1 | locus YIL066C, strain RNR3, active compounds read low 0.98 | locus YIL073C, strain SPO22, active compounds read low 1.07 | locus YIL125W, strain kgd1, active compounds read low 0.984 | locus YIR030C, strain dcg1, active compounds read low 0.992 | locus YJL092W, strain hpr5, active compounds read low 1.01 | locus YJL095W, strain BCK1 (second series), active compounds read low 1.02 | locus YJL095W, strain BCK1, active compounds read low 1.07 and 0.997 | locus YJL115W, strain asf1, active compounds read low 1.02 | locus YJL129C, strain trk1, active compounds read low 0.997 | locus YJL134W, strain LCB3, active compounds read low 0.993 | locus YJL154C, strain vps35, active compounds read low 1 | locus YJL164C, strain tpk1, active compounds read low 1.03 | locus YJL166W, strain qcr8, active compounds read low 1 | locus YJL168C, strain set2, active compounds read low 1 | locus YJL187C, strain SWE1 (second series), active compounds read low 1.02 | locus YJL187C, strain SWE1, active compounds read low 1.02 | locus YJR066W, strain TOR1, active compounds read low 0.922 | locus YJR075W, strain HOC1, active compounds read low 1.02 | locus YKL009W, strain mrt4, active compounds read low 0.976 | locus YKL068W, active compounds read low 0.989 | locus YKL085W, strain MDH1 (second series), active compounds read low 0.995 | locus YKL085W, strain MDH1, active compounds read low 0.995 | locus YKL160W, strain elf1, active compounds read low 0.99 | locus YKL190W, strain CNB1, active compounds read low 0.994 | locus YKR001C, strain vps1, active compounds read low 0.993 | locus YKR026C, strain gcn3, active compounds read low 0.996 | locus YKR091W, strain srl3, active compounds read low 1.01 | locus YLL001W, strain dnm1, active compounds read low 1.03 | locus YLL026W, active compounds read low 1.02 | locus YLL041C, strain sdh2, active compounds read low 1.01 | locus YLR027C, strain aat2, active compounds read low 1.01 | locus YLR039C, strain RIC1, active compounds read low 1.07 | locus YLR058C, strain SHM2, active compounds read low 0.996 | locus YLR102C, strain apc9, active compounds read low 0.995 | locus YLR113W, strain HOG1, active compounds read low 1.03 | locus YLR221C, strain rsa3, active compounds read low 1.01 | locus YLR258W, strain gsy2, active compounds read low 1.03 | locus YLR262C, strain YPT6 (second series), active compounds read low 0.976 | locus YLR268W, strain sec22, active compounds read low 0.96 | locus YLR320W, strain mms22, active compounds read low 1.02 | locus YLR330W, strain CHS5, active compounds read low 0.992 | locus YLR342W, strain FKS1, active compounds read low 1.01 | locus YLR357W, strain rsc2, active compounds read low 1.04 | locus YLR370C, strain arc18, active compounds read low 1.01 | locus YLR371W, strain rom2, active compounds read low 1.01 | locus YLR384C, strain iki3, active compounds read low 1.01 | locus YLR418C, strain cdc73, active compounds read low 1.04 | locus YML016C, strain PPZ1, active compounds read low 0.997 | locus YML032C, strain rad52, active compounds read low 0.992 | locus YML120C, strain ndi1, active compounds read low 1.02 | locus YML124C, strain tub3, active compounds read low 0.992 | locus YMR058W, strain fet3, active compounds read low 1.02 | locus YMR078C, strain ctf18, active compounds read low 0.998 | locus YMR125W, strain sto1, active compounds read low 1 | locus YMR129W, active compounds read low 1.01 | locus YMR205C, strain PFK2, active compounds read low 1.02 | locus YMR223W, strain ubp8, active compounds read low 1.02 | locus YMR231W, strain pep5, active compounds read low 1 | locus YMR307W, strain GAS1, active compounds read low 1.06 | locus YNL067W, strain RPL9B, active compounds read low 1.03 | locus YNL071W, strain lat1, active compounds read low 1.01 | locus YNL128W, strain TEP1, active compounds read low 0.984 | locus YNL153C, strain GIM3, active compounds read low 1.03 | locus YNL183C, strain NPR1, active compounds read low 0.924 | locus YNL209W, strain ssb2, active compounds read low 1.01 | locus YNL233W, strain BNI4, active compounds read low 1.06 | locus YNL248C, strain rpa49, active compounds read low 1.01 | locus YNL250W, strain rad50, active compounds read low 0.973 | locus YNL271C, strain bni1, active compounds read low 0.987 | locus YNL298W, strain CLA4, active compounds read low 1 | locus YNL307C, strain MCK1, active compounds read low 1.04 | locus YNL322C, strain KRE1 (second series), active compounds read low 1.01 | locus YNL322C, strain KRE1, active compounds read low 0.988 | locus YNR049C, strain mso1, active compounds read low 1.02 | locus YNR052C, strain pop2, active compounds read low 1.04 | locus YOL006C, strain TOP1, active compounds read low 1.06 | locus YOL012C, strain htz1 1 | locus YOL147C, strain pex11, active compounds read low 0.99 | locus YOR001W, strain rrp6, active compounds read low 1.01 | locus YOR061W, strain CKA2, active compounds read low 0.972 | locus YOR069W, strain VPS5, active compounds read low 1.01 | locus YOR070C, strain gyp1, active compounds read low 1.03 | locus YOR080W, strain dia2, active compounds read low 1 | locus YOR083W, strain WHI5, active compounds read low 0.986 | locus YOR106W, strain vam3, active compounds read low 1.01 | locus YOR136W, strain idh2, active compounds read low 0.994 | locus YOR144C, strain elg1, active compounds read low 0.988 | locus YOR184W, strain ser1, active compounds read low 0.957 | locus YOR231W, strain MKK1, active compounds read low 1.01 | locus YOR265W, strain rbl2, active compounds read low 1.01 | locus YOR270C, strain vph1, active compounds read low 0.999 | locus YOR290C, strain snf2, active compounds read low 0.99 | locus YOR316C, strain cot1, active compounds read low 1 | locus YPL051W, strain arl3, active compounds read low 1 | locus YPL078C, strain atp4, active compounds read low 1.01 | locus YPL106C, strain sse1, active compounds read low 1.02 | locus YPL240C, strain hsp82, active compounds read low 1.01 | locus YPL241C, strain CIN2, active compounds read low 0.999 | locus YPL256C, strain CLN2, active compounds read low 0.972 | locus YPR119W, strain clb2, active compounds read low 0.993 | locus YPR141C, strain kar3, active compounds read low 0.991 | locus YPR163C, strain tif3, active compounds read low 0.994 | locus YPR167C, strain met16, active compounds read low 0.999 | strain wtn01, active compounds read low 0.984
